# Data reported in ChEMBL document CHEMBL4513216, “Probing the Open Global Health Chemical Diversity Library for Multistage-Active Starting Points for Next-Generation Antimalarials” (ACS Infect Dis, 2020).
# Hit rate of the full screen: of about 68,000 compounds, about 2,700 (4%) showed an effect of 50% or more. Only a selection was taken, and strong results are over-represented in it overall.
# System: Plasmodium berghei
# Assay: Screen against P. berghei liver stage (PbLuc), transformed with Luciferase, at 2uM
# Assay type: functional, HepG2
# Details: tested at 2 uM
row,SMILES,INHIBITION [%]
1,Cc1cnn(CCNCC(O)COc2ccc(F)cc2)c1 (stereo unspecified),-0.05
2,CC(C)Oc1ncnc2c1CCN(c1cc(C(F)(F)F)ncn1)CC2,20.86
3,CCCc1nc2c(c(C)c(C)n2Cc2ccccn2)c(N)c1CC,-17.84
4,CCc1noc(CN(CC)C(=O)CC2C(=O)NCCN2CC(C)(C)C)n1 (stereo unspecified),43.6
5,N#Cc1ccccc1CN1C[C@H]2CC[C@@H](C1)N(Cc1cscn1)C2=O,-66.52
6,NC(=O)c1cn[nH]c1C1CCCN1C(=O)c1cnccn1 (stereo unspecified),39.5
7,COCCN1C(=O)CCC12CCC(NCc1nccs1)CC2 (stereo unspecified),75.66
8,Cc1cnc(C(=O)N2CC[C@H]3C[C@@H](c4nc(C)cs4)O[C@@H]3C2)cn1,5.85
9,O=C1CN([C@@H]2CC[C@@H](NS(=O)(=O)c3ccc(F)cc3)[C@H]2O)CCN1,22.95
10,O=C(c1cnc(-c2ncccn2)s1)N1CCCC(n2cccn2)C1 (stereo unspecified),5.09
11,OC(COCc1ccco1)CN1CCc2c(ncn2C2CC2)C1 (stereo unspecified),35.23
12,COc1ccccc1CNC1(CCO)CCOCC1,13.12
13,COCCOCCC(=O)Nc1c(-c2ccc(F)cc2)ncn1C,35.68
14,CCOCc1cncc2c1CCN(S(=O)(=O)c1cccc(C)c1)C2,9.36
15,O=c1c(S(=O)(=O)N2CCCC2)cccn1Cc1ccc(F)cc1Cl,0.78
16,FC(F)(F)c1ccc(-c2c[nH]c([C@@H]3COCCN3)n2)cc1,64.99
17,COc1ccccc1CC(C)(C)C(=O)NCC(=O)Nc1cccnc1,-16.15
18,CNS(=O)(=O)c1ccsc1C(=O)OC,-12.44
19,Cc1cccc(N2CCC3(CCCN3Cc3cn(C)nc3C)CC2)n1,50.32
20,CCN1CCn2c(-c3cccc(F)c3)cnc2C12CCN(C(C)=O)CC2,-13.68
21,Cc1noc(C)c1CN1CC2(CCN(C(=O)c3c[nH]cn3)C2)CC1=O (stereo unspecified),47.35
22,Cc1nc(CN2CCc3ncnc(-c4ccsc4)c3CC2)cs1,8.62

row,SMILES,INHIBITION [%]
1,O=C(c1cccc(F)c1)N1CCc2ncc(Cn3cccn3)n2CC1,-39.07
2,CN(Cc1ccc(Cl)s1)C(=O)c1ccccc1OCC(N)=O,54.75
3,Cn1cc(C(O)CNC(=O)c2cc(Br)ccc2Cl)cn1 (stereo unspecified),20.29
4,COc1cccc(-c2noc3c2CN(c2nc(C)ncc2C)CC3)c1,36.28
5,Cc1cc(C(F)(F)F)cc(N2C[C@@H](CN3CCOCC3)[C@@H](CO)C2)n1,-18.71
6,CCC(=O)N1CCC(Oc2ccc(C(=O)NCCN(C)C)cc2Cl)CC1,51.96
7,CCc1nnc(CNC(=O)CCC2CCCN(C)C2)s1 (stereo unspecified),52.47
8,CN1CCCN(c2ccc(F)cc2CNC(=O)c2ccsc2)CC1,31.05
9,CCCN1C[C@@H]2CC[C@H]1CN(Cc1ccc(Cn3cccn3)cc1)C2,75.43
10,CCN(CCC1CCN(C(=O)NCc2nncn2CC)CC1)CC1CC1,56.4
11,O=C(c1cnc(-c2cccs2)s1)N1CCCC(n2cccn2)C1 (stereo unspecified),42.18
12,CSCC(=O)N(C)Cc1cnn(-c2ccc(F)cc2)c1,-9.65
13,Cc1nn(C)cc1C(=O)N1CCCN(C2Cc3ccccc3C2)CC1,19.12
14,CSc1ccc(-c2nc(CN3CCC(NC(C)=O)CC3)c(C)o2)cc1,-11.37
15,O=C(CC[C@@H]1CCCN2CCCC[C@H]12)NCCc1cc(O)ncn1,-20.38
16,Cc1noc(C(C)C)c1C(=O)NCCCN1CCCCCC1=O,77.68
17,CC(c1ccco1)N(C(=O)c1cccc(C#N)c1)C1CC1 (stereo unspecified),32.93
18,COCCC1(CNC(=O)NCC2CCCN(C)C2)CCCC1 (stereo unspecified),-24.61
19,CCOC(=O)CCCNC(=O)CN1CCN(c2ncccn2)CC1,6.56
20,Cc1cc(NCCC(=O)NC(C)C)nc(-c2ccncc2)n1,-1.96
21,CC(Cn1cc(Br)cn1)C(=O)Nc1ccc(Cl)cn1 (stereo unspecified),29.12
22,CNC(=O)CN1C(=O)CN(C(=O)COC)CCC(OC)c2ccccc21 (stereo unspecified),-8.2

row,SMILES,INHIBITION [%]
1,COC(=O)c1cc(C2CC2)nc2c(Cl)cnn12,70.37
2,O=C(NCCn1ccnc1)N1CCCC1c1ccncc1 (stereo unspecified),53.33
3,CCC(=O)Nc1nnc(CCOc2ccc(OC)cc2)s1,-14.16
4,CCc1nc(CN2CCCN(Cc3noc(C4CC4)n3)CC2)cs1,-17.17
5,CN(C)CCOC1CC2(CCN(c3cnccn3)CC2)c2ccccc21 (stereo unspecified),20.21
6,CC(=O)N1CCc2[nH]cnc2C12CCN(C(=O)Cc1cccs1)CC2,63.14
7,O=C1OC2(CCN(C3CCCOC3)CC2)CN1CCc1ccccc1 (stereo unspecified),-1.27
8,COCC(=O)NCc1cccc(Br)c1,0.26
9,Cc1cccc(CN(Cc2ccc(C)o2)C2CC(C)(C)NC(C)(C)C2)n1,29.73
10,Cc1nccc(NCc2cncc3c2CCN(CC2CC2)C3)n1,25.86
11,CCc1ccc(C2CC(=O)Nc3c2c(=O)n(C)c2ncnn32)cc1 (stereo unspecified),56.21
12,CN(CCc1ccncc1)Cc1nccn1Cc1ccccc1,33.78
13,CCOc1ccc2[nH]c3c(N(C)CC4OCCO4)ncnc3c2c1,38.64
14,CN(CCCNC(=O)c1ccc(C#N)cc1)CC(F)(F)F,26.11
15,O=C(C1CCCC1)N1C[C@@H]2CCNC[C@@H]21,34.79
16,CN(C)CC1(O)CCN(C(=O)c2ccc(-n3cnnc3)cc2Cl)C1 (stereo unspecified),21
17,Cc1nsc(N2CCCN(C(=O)c3ccc4[nH]ccc4c3)CC2)n1,24.36
18,Cn1cnnc1C1CCN(C(=O)Cc2ccc3c(c2)OCCO3)CC1,5.14
19,CC(C)C1CCCN1C(=O)c1ccc(-n2ncc(C#N)c2N)cc1 (stereo unspecified),-36.67
20,COCCNC(=O)Nc1ccc(-n2cncn2)c(F)c1,0.26
21,CC(C)Nc1cc(-c2c[nH]nc2C2CCN(C(=O)C3CCC3)C2)ccn1 (stereo unspecified),16.43
22,Cn1cc(N2CCC3(CCCN(Cc4ccc(F)cc4)C3)C2=O)cn1 (stereo unspecified),51.26
